# SENP7 block = inhibitors of human SENP7 protease | Q9BQF6 | recombinant SENP7, Z-RLRGG-aminoluciferin luminescence, 40 min | inhibition, % at 5 µM | 1.5% of 330,000 active | AID 434973;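 active = inhibition above about 50% at the single test dose, limit read from the data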;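 also: plate controls were DMSO with enzyme for no effect and no enzyme buffer wells for full effect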
# Target sequence (Q9BQF6 706-1050 limits assumed): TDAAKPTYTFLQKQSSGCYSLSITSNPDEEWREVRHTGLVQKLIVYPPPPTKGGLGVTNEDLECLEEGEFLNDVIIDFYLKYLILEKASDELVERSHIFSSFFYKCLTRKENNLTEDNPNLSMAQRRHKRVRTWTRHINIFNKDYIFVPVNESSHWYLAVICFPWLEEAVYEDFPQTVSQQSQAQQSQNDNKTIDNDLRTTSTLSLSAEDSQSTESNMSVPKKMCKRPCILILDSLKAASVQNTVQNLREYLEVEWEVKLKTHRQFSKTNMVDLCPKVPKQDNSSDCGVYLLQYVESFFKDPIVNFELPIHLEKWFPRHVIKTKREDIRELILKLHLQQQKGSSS
# SENP8 block-1 = blocks the human protease SENP8; Q96LD8; purified SENP8, Z-RLRGG-aminoluciferin cleavage, luminescence; 1.2% of 330,000 active; inhibition, % at 10 µM; in the data active = inhibition above about 50%
# SENP8 block-2 = inhibitors of human SENP8 protease; Q96LD8; recombinant SENP8, Nedd8 substrate fluorescence; inhibition, % at 20 µM; 0.64% of 360,000 active; AID 602440; in the data active = inhibition mostly above about 40%, no sharp cut-off; inactive = mostly below about 27%
# SENP6 inh = blocks the human protease SENP6 | Recombinant SENP6 catalytic domain, aminoluciferin luminescence | Q9GZR1 | 1.8% of 330,000 active | AID 2599 | inhibition, % at 10 µM;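 active = inhibition above about 50% at the single tested dose, limit read from the data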;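 also: plate controls were DMSO wells with enzyme for no effect and DMSO wells lacking enzyme for full effect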
# HSP90 refold inh = inhibitors of HSP90 luciferase refolding in rabbit reticulocyte lysate; 0.91% of 290,000 active; inhibition, % at 5.6 µM; luciferase refolding luminescence, 3 h;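 active = inhibition above the screen-wide mean plus 3 SD, computed separately per campaign, cut at about 16% in these data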;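 also: 0% = DMSO wells and 100% = 60 µM geldanamycin wells; inhibitors lower the luminescence because luciferase stays unfolded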
# HSP90 inh confirm = confirmation of HSP90 inhibitors; shares compounds with HSP90 refold inh; rabbit reticulocyte lysate, luciferase refolding luminescence, 3 h; inhibition, % at 5.9 µM; 64% of 2,300 active; in the data active = inhibition above about 18%;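 also: 0% = vehicle wells and 100% = reference inhibitor wells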
# FLuc counter = counter-screen for HSP90 inhibitors: inhibitors of firefly luciferase; shares compounds with HSP90 refold inh; purified native firefly luciferase, luminescence; inhibition, % at 5.9 µM; 48% of 2,300 active; AID 1847;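 active = inhibition above the mean inhibition of all tested sample wells plus 3 SD, cut at about 10% in these data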;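 also: 0% = DMSO with luciferase and 100% = wells lacking luciferase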
# SENP8 conf = confirmation of human SENP8 protease inhibitors; Recombinant SENP8, Z-RLRGG-aminoluciferin luminescence, 60 min; inhibition, % at 12.5 µM; 40% of 6,200 active; shares compounds with SENP7 block;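 active = mean inhibition across replicates above about 50%, limit read from the data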
# SENP6 conf = human SENP6 inhibition, confirmed; 58% of 6,200 active; AID 488915; inhibition, % at 12.5 µM; shares compounds with SENP7 block; recombinant SENP6, Z-RLRGG-aminoluciferin luminescence
# SENP7 conf = human SENP7 inhibition, confirmed | 69% of 6,200 active | recombinant SENP7, Z-RLRGG-aminoluciferin luminescence, 40 min | inhibition, % at 12.5 µM | shares compounds with SENP7 block | AID 488917
# Casp3 select = selectivity test for SENP inhibitors: human caspase-3 inhibition; shares compounds with SENP7 block; purified caspase-3, Z-DEVD-aminoluciferin luminescence, 60 min; inhibition, % at 12.5 µM; 60% of 6,200 active;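 active = mean inhibition above about 50%, limit read from the data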;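 also: plate controls were enzyme with DMSO for no effect and wells without caspase-3 for full effect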
# Target sequence (P42574 28-227 limits assumed): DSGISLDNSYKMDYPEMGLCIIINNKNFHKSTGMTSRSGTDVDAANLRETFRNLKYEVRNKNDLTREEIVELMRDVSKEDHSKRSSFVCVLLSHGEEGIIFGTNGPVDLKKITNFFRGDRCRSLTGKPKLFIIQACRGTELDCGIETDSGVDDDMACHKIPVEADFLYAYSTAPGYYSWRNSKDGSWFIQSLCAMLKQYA
# SENP luc ctr = luminescence interference (SENP counter-screen); inhibition, % at 12.5 µM; shares compounds with SENP7 block; Pre-incubated SENP8/Z-RLRGG-aminoluciferin, luciferase luminescence interference; 39% of 6,200 active;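 active = mean inhibition above about 50% when retested at one dose, limit read from the data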;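 also: plate controls were DMSO wells with completed reaction for no effect and substrate without enzyme for full effect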
# * = called active by the depositor; nt = no result given. Hits are enriched below; roughly 2.8% of the tested compounds scored in any of these assays.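 The calls were made as follows, unless noted: active = mean inhibition above about 50% in the one-dose retest (limit read from the data); inactive = the rest.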
SMILES,SENP7 block,SENP8 block-1,SENP8 block-2,SENP6 inh,HSP90 refold inh,HSP90 inh confirm,FLuc counter,SENP8 conf,SENP6 conf,SENP7 conf,Casp3 select,SENP luc ctr
C1CCc2c(c(N3CCOCC3)nc3sc4c(N5CCOCC5)nnnc4c23)C1,nt,nt,17,nt,nt,nt,nt,nt,nt,nt,nt,nt
CCC(=O)c1ccc(OC(=O)c2cccs2)cc1,-4,-46,19,-59,-3,nt,nt,nt,nt,nt,nt,nt
O=C(NCc1cccnc1)c1ccc(-c2ccccc2[N+](=O)[O-])o1,2,4,11,-3,1,nt,nt,nt,nt,nt,nt,nt
NS(=O)(=O)c1ccc(CNC(=O)/C=C/c2ccc(Cl)c(Cl)c2)cc1,1,-3,8,-13,-2,nt,nt,nt,nt,nt,nt,nt
CCCNC(=O)Cn1cnc2sc(C(=O)N3CCN(CCC)CC3)c(C)c2c1=O,-5,0,29,16,-3,nt,nt,nt,nt,nt,nt,nt
COc1ccc(-c2nc3ccccc3[nH]2)cc1,97*,95*,-25,94*,20*,47*,33*,96*,98*,103*,98*,96*
COc1ccc2c(c1OC)C(=O)OC2Nc1nc(-c2cc3ccccc3oc2=O)cs1 (stereo unspecified),91*,90*,-242,96*,64*,14,2,91*,95*,88*,94*,86*
Cc1c(Cl)cccc1NC(=S)N1CCOCC1,-3,-1,12,-5,-6,nt,nt,nt,nt,nt,nt,nt
Cc1ccc(S(=O)(=O)Cn2nnnc2C(C(C)C)N2CCSCC2)cc1 (stereo unspecified),-10,-11,15,-2,3,nt,nt,nt,nt,nt,nt,nt
Cc1nnc2n1N=C(c1ccc(OC(F)F)cc1)C(C)S2 (stereo unspecified),1,6,6,-16,6,nt,nt,nt,nt,nt,nt,nt
Cc1nc(Nc2nc3ccccc3o2)nc2c1CCC2,72*,39,13,77*,17*,50*,43*,33,60*,86*,75*,8
Cc1ccc(/C=N/Nc2cccc(C(=O)O)c2)s1,97*,96*,-39,95*,24*,86*,85*,99*,100*,103*,92*,98*
COc1ccc(C)cc1NC(=O)C(OC(=O)CNC(=O)c1cccc(F)c1)c1ccccc1 (stereo unspecified),-13,-7,-1,-3,0,nt,nt,nt,nt,nt,nt,nt
O=C(NNC(=O)c1cc2cc(Br)ccc2oc1=O)c1ccc(O)cc1,5,-5,16,-11,-3,nt,nt,nt,nt,nt,nt,nt
Cc1ccsc1/C=N/Nc1ccc(C(=O)O)cc1,99*,96*,-116,97*,68*,81*,77*,99*,100*,103*,98*,98*
COc1ccc(-c2cn3cc(C)ccc3n2)cc1F,78*,69*,-408,77*,48*,63*,58*,11,74*,90*,80*,32
Cc1[nH][nH]c(=O)c1C(c1ccc(-c2ccc(C(=O)O)cc2)o1)c1c(C)[nH][nH]c1=O,nt,nt,5,nt,4,nt,nt,nt,nt,nt,nt,nt
O=C(Nc1ccc(Br)cc1F)c1ccc2c(c1)OCCO2,86*,80*,3,90*,55*,50*,41*,-3,86*,98*,84*,19
CCCc1ccc(C(=O)O/N=C(\N)c2ccccn2)cc1,100*,97*,19,100*,78*,75*,89*,97*,100*,102*,98*,78*
Cc1nc(NC(=O)c2cccc(Cl)c2)sc1C(=O)N1CCCCC1,68*,57*,-40,72*,34*,48*,-16,2,30,6,3,10
CCOc1ccc(NS(=O)(=O)c2cc(NC(=O)C3CC3)ccc2C)cc1Br,2,9,14,-4,nt,nt,nt,nt,nt,nt,nt,nt
c1ccc(CCc2nc(-c3ccccn3)no2)cc1,-3,0,11,-7,-1,nt,nt,nt,nt,nt,nt,nt
CCCCn1c(=O)c(CCC(=O)OCC(=O)NC(=O)NCCOC)nc2ccccc21,6,5,-143,-23,0,nt,nt,nt,nt,nt,nt,nt
COc1cccc(OCc2cc(/C=N/Nc3ccc(C(=O)O)cc3)ccc2OC)c1,11,80*,-201,87*,55*,66*,56*,58*,84*,95*,48,22
COc1cccc(C(=O)Nc2ccc(C(=O)c3ccccc3)cc2)c1,22,23,5,47,2,nt,nt,nt,nt,nt,nt,nt
SMILES,SENP7 block,SENP8 block-1,SENP8 block-2,SENP6 inh,HSP90 refold inh,HSP90 inh confirm,FLuc counter,SENP8 conf,SENP6 conf,SENP7 conf,Casp3 select,SENP luc ctr
Cc1cccc(OCC(=O)Nc2nccs2)c1C,96*,90*,1,95*,27*,29*,14*,89*,92*,100*,94*,87*
Cc1cc(C(=O)Nc2ccc3c(c2)OCO3)cs1,73*,50,3,64*,20*,12,-14,70*,72*,93*,86*,75*
O=c1[nH]cnc2c1N1CCC2CC1,8,-5,11,4,3,nt,nt,nt,nt,nt,nt,nt
c1ccc(OCCSc2nnc3sc4ccccc4n23)cc1,16,68*,14,80*,45*,76*,74*,-5,68*,88*,78*,75*
O=C(O)/C(=C\c1ccc(-c2ccccc2[N+](=O)[O-])o1)c1ccccc1,0,48,2,58*,34*,-5,-9,60*,66*,74*,59*,54*
Cc1ccsc1/C=C1\CCc2ccccc2C1=O,99*,96*,14,94*,31*,79*,71*,100*,101*,104*,100*,96*
COc1cc(NCCCCCCCN)c2ncccc2c1,95*,89*,17,94*,80*,7,-2,70*,87*,63*,97*,4
CC(=O)Oc1ccc(-c2csc(Nc3cccc(C)n3)n2)cc1,87*,87*,4,73*,2,nt,nt,11,50,55*,70*,2
C/C(=N\Nc1nncc2ccccc12)c1ccc(O)cc1,36,4,30,67*,20*,32*,12*,0,-9,40,44,12

# High-throughput results: PubChem, several laboratories
